Bioassay records (PubChem BioAssay)
Vaccinia Venus = vaccinia inhibition (Venus reporter); Vaccinia virus Venus reporter expression, fluorescence; Potency, µM (top dose mostly 36.5 µM), without a hit: at the top dose activity change, negative = inhibition, hits mostly inhibitors; 330,000 tested, 0.46% active; AID 720580; calls by dose curve; tested in A549 cells; further: nearly all actives have a fitted effect of over 30% in size
Pf growth 96h = P. falciparum growth inhibition at 96 hours. 320,000 tested, 6.9% active. Potency, µM (highest dose often 28.7 µM), for the others: at the top dose activity change, negative = inhibition, hits mostly inhibitors. P. falciparum luciferase reporter growth, 96 h. AID 504834
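P. falciparum expressing integrated firefly luciferase grown in erythrocytes (2% hematocrit, 0.05% parasitemia final) with compounds for 96 hours at 37 C, 5% CO2. Growth inhibition read as loss of luminescence after adding luciferase detection reagent.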
AMA1-RON2 inh = inhibitors of Plasmodium falciparum AMA1-RON2 interaction. AlphaScreen AMA1-biotinylated RON2 peptide binding. Potency, µM (titrated, usually from 58.2 µM), for the others: top-dose activity change, negative = inhibition, actives largely listed as inhibitors. 360,000 tested, 0.2% active;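 further: 0% = vehicle wells and -100% = peptide control; nearly all actives have a fitted effect of over 45% in size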
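AMA1 (3D7) with his tag at 25 nM final met compounds first, then biotinylated RON2 peptide at 25 nM; detection used donor plus acceptor beads, 10 µg/mL apiece, read by AlphaScreen after 30 min at room temperature.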
Pf growth 48h = P. falciparum growth inhibition at 48 hours (one generation) | Potency, µM (top dose mostly 28.7 µM), for the others: at the top dose activity change, negative = inhibition, most hits filed as inhibitors | P. falciparum luciferase growth in erythrocytes, 48 h | AID 504832 | 310,000 tested, 5.9% active
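Cell-based growth assay: transgenic P. falciparum expressing firefly luciferase, cultured in red cells within RPMI 1640 containing 0.5% w/v Albumax, 24 mM bicarbonate and gentamycin. A drop in luciferase activity indicates inhibition.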
Vaccinia mCherry = inhibitors of vaccinia virus infection (mCherry reporter signal). 310,000 tested, 0.63% active. AID 720579. Potency, µM (series often up to 36.5 µM), inactives show at the highest dose activity change, negative = inhibition, actives largely listed as inhibitors. Vaccinia virus mCherry reporter infection, fluorescence; calls by dose curve; tested in A549 cells; further: nearly all actives have a fitted effect of over 35% in size
* = called active by the depositor; i = inactive; ? = inconclusive; . = not tested or not shown; [ ] = dose if it differs, or a comment. Only some compounds are listed: those with a hit (about 8.7% of all), similar ones and a draw of the others. Unless noted, the call rests on the fitted dose curve; in most records, active means well fitted curve in the direction sought with a large enough effect; inconclusive means small, poorly fitted or top-dose-only effect, or another doubt; inactive means no such curve, though single readings can be large; an effect the other way counts as inactive or inconclusive. Unless noted, on the % scale 0 is the no-effect control and ±100 the full control effect; potency means the concentration at half of the fitted maximal effect.

SMILES	Vaccinia Venus	Pf growth 96h	AMA1-RON2 inh	Pf growth 48h	Vaccinia mCherry
COc1cccc(NS(=O)(=O)c2ccc3[nH]cc(C(=O)NC4CCCCC4)c(=O)c3c2)c1	-14%	.	.	.	-23%
Cc1ccc2nc(-c3ccccc3)cc(C(=O)NCCCn3ccnc3)c2c1	-11%	?	-4%	13µM*	-7%
COc1ccccc1CN1CCCC(n2cc(C(=O)N3CCCC3)nn2)C1 (stereo not drawn)	-2%	.	.	.	-9%
CCCOC(=O)c1c(NC(=O)CCCn2nc([N+](=O)[O-])c(Cl)c2C)sc(C(=O)OC)c1C	-9%	0%	-18%	7%	i
N#CC1=C(N)Oc2c(ccc3cccnc23)C1c1ccccc1 (stereo not drawn)	.	?	64%	13µM*	.
COc1cccc(-c2nnc(SC(C(=O)c3c[nH]c4ccccc34)c3ccccc3)n2C)c1 (stereo not drawn)	1%	13µM*	-2%	13µM*	i
Cc1ccc2nc(CN3CCN(C(=O)Nc4ccc(C)c(F)c4)CC3)oc2c1	-4%	.	.	.	-10%
CC(NCc1ccc(Cl)c(Cl)c1)C(O)c1ccccc1 (stereo not drawn)	-18%	.	-8%	?	i
CCCCNC(=S)N(C)/N=C/c1c(F)c(F)c(F)c(F)c1F	-14%	-4%	0%	-4%	i
CC(NCc1ccccc1C(F)(F)F)C(O)c1ccccc1 (stereo not drawn)	3%	-1%	0%	8.3µM*	-15%
Cc1cc2nc3c(c(=O)n2[nH]1)CCCC3	-7%	6%	2%	12µM*	.
COc1ccc(/C=N/N=C2\SC(CC(=O)O)C(=O)N2c2ccccc2)cc1 (stereo not drawn)	-4%	1.7µM*	12%	10%	-4%
O=C(C1CC1)N1CCC(c2nc(-c3ccc(S(=O)(=O)NCC4CCCO4)cc3)no2)CC1 (stereo not drawn)	.	-18%	-1%	9.3µM*	.
CC(=O)Nc1ccc(NC(=O)C(Cc2ccccc2)NS(=O)(=O)c2ccc3c(c2)oc(=O)n3C)cc1 (stereo not drawn)	4%	.	.	.	-4%
CCn1c(SCc2nc3ccccc3nc2C)nnc1-c1cccs1	-22%	-4%	21%	10µM*	i
COc1ccc(OC)c(-c2cc(C(=O)Nc3cnn(Cc4ccc(Cl)cc4Cl)c3)no2)c1	?	.	.	.	-29%
O=c1nc2n(c3cc(Cl)c(S(=O)(=O)N4CCOCC4)cc13)CCCCC2	-12%	9.3µM*	16%	-17%	.
S=C(Nc1ccccc1)N1CCn2c1nc1ccccc12	-5%	2.6µM*	40%	5%	i
CCN(CC)C(=O)CN(c1cc2c(cc1OC)oc1ccccc12)S(=O)(=O)c1ccccc1	?	10µM*	-7%	9.3µM*	.
CC(C)(CNC(=O)C1CCN(S(=O)(=O)c2cc([N+](=O)[O-])ccc2Cl)CC1)N1CCOCC1	?	?	9%	?	14µM*
Cc1ccc(-n2c(=O)c3ccc(C(=O)NCc4ccco4)cc3n(Cc3ccccc3Cl)c2=O)cc1	-21%	.	.	.	-24%
COCCN1CCN(C(=O)c2cnn(-c3nccc(-c4ccccc4F)n3)c2-c2ccco2)CC1	7%	.	.	.	-2%
Cc1ccn2c(c1)nc(=O)c1cc(S(=O)(=O)N3CCCCC3)c(Cl)cc12	4%	.	.	.	0%
Cc1ccc(Cn2nnnc2CN2CCC(n3nnc4cc(C(F)(F)F)ccc43)CC2)cc1	-16%	-15%	-7%	?	-27%
CCc1cc2cc3c(cc2nc1SCC(=O)OC(C)C)OCO3	-15%	-6%	0%	-75%	-4%
SMILES	Vaccinia Venus	Pf growth 96h	AMA1-RON2 inh	Pf growth 48h	Vaccinia mCherry
O=C(CN(c1cccc(Cl)c1)S(=O)(=O)c1ccc(Cl)cc1)N1CCc2ccccc2C1	2%	62%	0%	12µM*	-13%
Cc1ccsc1C=Nc1ccc(O)cc1	6%	16%	23%	?	-8%
NS(=O)(=O)c1ccc(S(=O)(=O)N2CCN(c3nc(-c4ccccc4)nc4ccccc34)CC2)cc1	?	.	.	.	-19%
Cc1cc(/C=N/NC(=O)CC2(C)OCCO2)c(C)n1-c1cc(Cl)cc(Cl)c1	-8%	?	-2%	?	.
CCN(CC)[C@@H](C)CN1c2ccccc2Sc2ccccc21	.	6.4µM*	.	-26%[12.8 µM]	.
Cc1ccc(OCC(=O)c2ccc3c(c2)CCCC3)cc1C	-14%	0%	99%	72%	.
CC1CCC(NC(=O)C2CCC(CNS(=O)(=O)c3cccc4cccnc34)CC2)CC1 (stereo not drawn)	.	12µM*	-9%	-9%	.
Cc1ccc(NC(=O)Cn2nnc(C(=O)NCc3ccco3)c2N)cc1	-7%	0%	0%	.	-15%
COc1ccccc1CNC(=O)CSc1nc2nc(C)c(Cc3ccccc3C)c(C)n2n1	-2%	.	.	.	-10%
CCC(C)(C)n1nnnc1CN1CCN(C(c2ccccc2)c2ccccc2)CC1	.	82%	-24%	7.4µM*	.
Cc1ccc(NC2c3ncccc3C(=O)N2C2CCCCC2)cc1C (stereo not drawn)	-10%	33%	1%	10µM*	i
O=C(CCN1CCOCC1)NCC(=O)Nc1ccc(Br)cc1C(=O)c1ccccc1	-14%	13µM*	-7%	11%	-20%
COc1ccc(C(NC(=O)C(C)C)c2ccc3cccnc3c2O)cc1 (stereo not drawn)	?	?	8%	?	4.5µM*
c1ccc2c[n+](CCCCCCCCCC[n+]3ccc4ccccc4c3)ccc2c1	.	.	-9%	.	.
COc1ccccc1NC(=O)N1CCC(CN2CCc3ccccc3C2)CC1	-8%	.	.	.	-9%
Cc1ccc2[nH]c(=O)c(CN(CCCO)S(=O)(=O)c3c(C)ccc4nsnc34)cc2c1	-15%	5.9µM*	-1%	0%	i
CS(=O)(=O)c1ccc2nc(NC(=O)CCNC(=O)c3ccc([N+](=O)[O-])cc3)sc2c1	-23%	0.74µM*	5%	?	i
CSc1ccc(-c2sc(Nc3ccccc3)n[n+]2-c2ccccc2)cc1	?	1.9µM*	-23%	?	-14%
O=S(=O)(CCSc1ccccn1)c1nc2ccccc2s1	-5%	1.7µM*	21%	?	-5%
COc1ccccc1NS(=O)(=O)c1cc([N+](=O)[O-])ccc1N/N=C/c1c(C)[nH]c2ccccc12	-5%	.	0%	10µM*	-27%
